Molecules are shown by their SMILES. Out of some 220,000 compounds screened, about 830 (0.38%) were called active. How the calls were made is not given here. Many of the other results were omitted from the sample, so actives are more common in it than they were.

This experiment deals with Regulator of G-protein signaling 16 (Homo sapiens) + Guanine nucleotide-binding protein G(o) subunit alpha (Homo sapiens) (UniProt O15492+P09471). The experiment is described as follows: modulators of RGS16 binding to Galphao, primary screen, biochemical, human proteins, multiplexed bead flow cytometry (AID 1441).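 Further: Galphao activated by GDP with aluminum fluoride before binding.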 The conditions noted are these: bead-based flow cytometry RGS16-Galphao binding, fluorescence; at 10 µM; actives lie on both sides.
Regulator of G-protein signaling 16 (Homo sapiens) + Guanine nucleotide-binding protein G(o) subunit alpha (Homo sapiens), sequence (O15492 whole entry, looked up): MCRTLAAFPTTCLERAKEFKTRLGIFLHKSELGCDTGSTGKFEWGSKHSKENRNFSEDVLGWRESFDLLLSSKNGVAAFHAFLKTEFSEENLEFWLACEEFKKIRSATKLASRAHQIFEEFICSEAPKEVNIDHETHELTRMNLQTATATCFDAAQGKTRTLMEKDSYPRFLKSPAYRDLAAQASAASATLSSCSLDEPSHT
Regulator of G-protein signaling 16 (Homo sapiens) + Guanine nucleotide-binding protein G(o) subunit alpha (Homo sapiens), sequence (P09471 whole entry, looked up): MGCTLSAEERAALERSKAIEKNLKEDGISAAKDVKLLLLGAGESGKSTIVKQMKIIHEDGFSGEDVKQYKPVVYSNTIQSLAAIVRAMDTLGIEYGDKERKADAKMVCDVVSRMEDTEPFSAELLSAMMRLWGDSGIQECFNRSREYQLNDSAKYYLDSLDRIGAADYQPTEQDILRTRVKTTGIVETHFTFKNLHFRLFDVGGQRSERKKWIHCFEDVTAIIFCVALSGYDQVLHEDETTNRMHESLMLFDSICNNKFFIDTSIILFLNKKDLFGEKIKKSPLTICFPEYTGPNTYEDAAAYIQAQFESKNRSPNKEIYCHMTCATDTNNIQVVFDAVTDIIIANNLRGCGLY
For `CCC(C)NC(=O)C1c2ccccc2Oc2ccccc21` (stereo not given), the binding response (% of control) is 103% (inactive).
As for `COc1cc(OC)cc(C(=O)NCCSCc2ccco2)c1`, the binding response (% of control) is 97.1% (inactive).
Turning to `Cc1ccc(C)c(NC(=O)C(OC(=O)c2ccc(C)s2)c2ccccc2)c1` (stereo not given), the binding response (% of control) was 112% (inactive).
The figure for `COc1ccc2c(c1)C(=C(C#N)C#N)C(=O)N2CCc1ccccc1` is 113% (inactive); for `CCOc1cc(CNCc2ccccn2)ccc1OCC(=O)NC(C)(C)C` it is 103% (inactive); for `O=C1C2C3C=CC(C3)C2C(=O)N1c1ccc(S(=O)(=O)Nc2nccs2)cc1` (stereo not given) it is 93.2% (inactive).
In the case of `CCN(CC)S(=O)(=O)c1cccc(-c2n[nH]c(=S)n2/N=C/c2ccc(C(=O)OC)cc2)c1` it was 334% [activator] (active).
As for `Cc1ccc(N2C(=O)C3C(c4ccccc4)(C2=O)C3(c2ccccc2)c2ccccc2)cc1` (stereo not given), the binding response (% of control) was 13.2% (active).
As to `C/C=C/c1ccc(OCCCCN2CCC(C)CC2)c(OC)c1`, the binding response (% of control) is 95% (inactive).
Take `Cn1c(=O)c2c(nc(SCC(=O)Nc3ccccc3N3CCCCC3)n2C)n(C)c1=O`: the binding response (% of control) was 117% (inactive).
In the case of `O=C(OCc1ccc(Br)cc1)c1cccc(-c2nnc(-c3ccccc3)o2)c1`, the binding response (% of control) is 102% (inactive).
Consider `COc1cccc(OC)c1OCCN1CCN(C(=O)c2ccco2)CC1`, for which the binding response (% of control) was 101% (inactive).
Consider `Cc1cc(C)n(CC(O)CN(c2ccccc2)S(=O)(=O)c2ccc3ccccc3c2)n1` (stereo not given), for which the binding response (% of control) was -6.51% (active).
As to `CCN1CCN(C(=O)CCN2C(=O)c3ccccc3C2=O)CC1`, the binding response (% of control) is 93.9% (inactive).
In the case of `COc1ccc(OC)c(/C=N/NC(=O)CSc2nnc(C)n2-c2ccccc2)c1` it was 97.7% (inactive); in that of `CCSc1ccccc1C(=O)NCc1ccc(OC)cc1`, 98.1% (inactive); in that of `Nc1ccc(OCC(O)C[n+]2ccc(CCS(=O)(=O)[O-])cc2)cc1` (stereo not given), 97.6% (inactive).
In the case of `CC(=O)Nc1cccc(-c2nc3ccccc3s2)c1C` it was 108% (inactive); in that of `C/C(=N\NC(=O)c1cccnc1)c1ccc(-c2ccccc2)cc1`, 95.2% (inactive); in that of `CCCn1nnnc1NC(=O)COc1ccc(Cl)cc1C`, 2.27% (active).
The figure for `Cc1ccc(Cn2c(SCC(=O)N/N=C/c3ccccc3OCC(=O)O)nc3ccccc32)cc1` is 99.5% (inactive); for `COC(=O)c1ccccc1NC(=S)NC(=O)c1ccccc1F` it is 101% (inactive).
On to `CC(C)n1c(=O)[nH]c2cc(C(=O)Nc3ccccc3)ccc21`, for which the binding response (% of control) is 107% (inactive).
The figure for `COc1ccc(Br)cc1/C=N/Nc1ccc(Cl)c(C(=O)O)c1` is 103% (inactive).
Consider `CC(C)CC(=O)Nc1cc(C(F)(F)F)ccc1N1CCOCC1`, for which the binding response (% of control) was 101% (inactive).
